# Experimental data from PubChem BioAssay (NCATS).
# Several values for one entry are separate records, joined by “and”; a condition that tells them apart may be missing. Equal values may be shown once. Records with an inconclusive call do not appear. Some compounds were tested as several samples or in several runs, with calls that do not always agree. For part of these data: Entries with a potency or affinity are not part of this list. Activity calls are given as the source filed them.
# Tests used:
# [1] = Ebola virus entry assay, green fluorescence channel
# [2] = Ebola virus entry assay, blue channel fluorescence
# [3] = Ebola virus entry assay, ratio channel
# [4] = Ebola virus entry assay, green channel fluorescence
# [5] = Ebola virus entry assay, reporter ratio channel; AC50: Channel type: primary unless noted; outcome: Channel type: primary unless noted
# [6] = Ebola virus entry assay, blue channel (ratio component)
# [7] = qHTS assay for cell viability of HEK293 cells (AID 743288; active = well fitted cell-killing curve with a large enough effect; note: nearly all actives have a fitted effect of over 50% in size; note: potency is the fitted concentration of half-maximal effect; for max response: % is set by controls: 0 for no effect and ±100 for the full control effect); conditions: ATP luminescence (CellTiter-Glo), 18 h; max response: stronger effect = lower value
# Procedure, shortened: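 Parental HEK293 cells, 2,000 per well, preincubated at least 5 h at 37 C, then exposed to compounds in DMSO for 18 h at 37 C. Viability by CellTiter-Glo ATP luminescence after 30 min at room temperature.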
# [8] = qHTS assay for cell viability of the p53RE-bla HCT-116 cell line (AID 743292; active = well fitted cell-killing curve with a large enough effect; note: nearly all actives have a fitted effect of over 55% in size; note: potency is the fitted concentration of half-maximal effect); conditions: p53RE-bla HCT-116 viability, ATP luminescence, 16 h; series mostly up to 95 µM
# Procedure, shortened: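 Intracellular ATP of p53RE-bla HCT-116 cells measured by luciferase luminescence following 16 h compound incubation at 37 C; DMSO-only wells served as vehicle controls.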
# [9] = qHTS profiling of the MIPE4 collection as inhibitors of Plasmodium falciparum (3D7) proliferation (AID 743344);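 note: scaled between DMSO vehicle wells and 0.29 µM artemisinin as full inhibition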; conditions: P. falciparum 3D7 in erythrocytes, SYBR Green DNA fluorescence, 72 h; at 28.5 µM (top of the series) unless noted
# Procedure, shortened: (§1)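 Erythrocytes infected with P. falciparum (0.3% parasitemia, 2.5% hematocrit) incubated with compounds 72 h at 37 C, 5% CO2. Lysis with saponin/Triton buffer containing SYBR Green I, overnight at room temperature in the dark; DNA fluorescence (485/535 nm) normalised to 0.29 uM artemisinin and DMSO.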
# [10] = qHTS profiling of the MIPE4 collection as inhibitors of Plasmodium falciparum (DD2) proliferation (AID 743345); conditions: P. falciparum Dd2 in erythrocytes, SYBR Green DNA, 72 h; at 28.5 µM (top of the series) unless noted
# Procedure, shortened: as §1
# [11] = qHTS profiling of the MIPE4 collection as inhibitors of Plasmodium falciparum (DD2) proliferation (Rep 2) (AID 743346); conditions: P. falciparum Dd2 in erythrocytes, SYBR Green DNA, 72 h; at 28.5 µM (top of the series) unless noted
# Procedure, shortened: as §1
# [12] = qHTS profiling of the MIPE4 collection as inhibitors of Plasmodium falciparum (HB3) proliferation (AID 743347);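 note: plate controls were DMSO vehicle wells for no effect and artemisinin wells for full effect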; conditions: P. falciparum HB3 in erythrocytes, SYBR Green DNA, 72 h; at 28.5 µM (top of the series) unless noted
# Procedure, shortened: as §1
# [13] = Ebola virus entry assay, green fluorescence channel; remark: listed apart in the source
# [14] = Ebola virus entry assay, ratio channel readout
# [15] = Ebola virus entry assay, blue channel fluorescence; remark: listed apart in the source
# Throughout, for efficacy: 0% is about no effect.
structure (smiles),measurement,setting,value
FC(F)(F)c1cccc(C2=CCN(CCc3ccc4ccccc4c3)CC2)c1,efficacy,[1],-24.5% (inactive)
same,outcome,[2],inactive
same,outcome,[3],inactive
same,outcome,[4],inactive
same,outcome,[5],inactive
same,outcome,[6],inactive
Oc1ccccc1-c1ccccc1,Potency,[7],891 µM (active)
same,max response,[7],-4.38% (inactive) and -13.9% (inactive) and 2.52% (inactive)
same,Potency,[8],inactive and 708 µM (active)
same,efficacy,[1],11.7% (inactive)
same,outcome,[2],inactive
same,outcome,[3],inactive
same,outcome,[4],inactive
same,outcome,[5],inactive
COc1ccc2c(c1OC)CN1CCc3cc4c(cc3C1C2)OCO4 (stereo not drawn),"parasite growth, % of DMSO control",[9],12.7%
same,"parasite growth remaining, % of DMSO control (lower = more inhibition)",[10],24.6%
same,"parasite growth, % of control (lower = inhibition)",[11],10.1%
same,"growth, % of control",[12],7.61%
same,efficacy,[1],-21% (inactive)
same,outcome,[2],inactive
same,outcome,[3],inactive
same,outcome,[4],inactive
same,outcome,[5],inactive
same,outcome,[6],inactive
C[C@@H]1O[C@@H](O[C@H]2C[C@@H](O)[C@]3(CO)[C@H]4[C@H](O)C[C@]5(C)[C@@H](C6=CC(=O)OC6)CC[C@]5(O)[C@@H]4CC[C@]3(O)C2)[C@H](O)[C@H](O)[C@H]1O,Potency,[7],0.0631 µM (active)
same,"parasite growth, % of DMSO control",[9],81.9%
same,"parasite growth remaining, % of DMSO control (lower = more inhibition)",[10],95.7%
same,"parasite growth, % of control (lower = inhibition)",[11],124%
same,"growth, % of control",[12],101%
same,efficacy,[1],-93.6% (inactive)
same,AC50,[2],8.91 µM (active)
same,AC50,[3],0.708 µM (active)
same,outcome,[4],inactive
same,AC50,[5],0.708 µM (active)
NC(=O)N/N=C/c1ccc([N+](=O)[O-])o1,efficacy,[1],31.4% (inactive)
same,outcome,[2],inactive
same,outcome,[3],inactive
same,outcome,[4],inactive
same,outcome,[5],inactive
same,outcome,[6],inactive
Cc1cccc(C)c1NC(=O)CN1CCCC1=O,"parasite growth, % of DMSO control",[9],101%
same,"parasite growth remaining, % of DMSO control (lower = more inhibition)",[10],99.6%
same,"parasite growth, % of control (lower = inhibition)",[11],129%
same,"growth, % of control",[12],89.5%
same,efficacy,[1],-15.1% (inactive)
same,outcome,[2],inactive
same,outcome,[3],inactive
same,outcome,[4],inactive
same,outcome,[5],inactive
CCCc1nc2c(C)cc(-c3nc4ccccc4n3C)cc2n1Cc1ccc(-c2ccccc2C(=O)O)cc1,efficacy,[1],21.4% (inactive)
same,outcome,[2],inactive
same,outcome,[3],inactive
same,outcome,[4],inactive
same,outcome,[5],inactive
same,outcome,[6],inactive
CNCC(O)c1ccc(O)cc1 (stereo not drawn),max response,[7],-7.41% (inactive)
same,Potency,[8],inactive
same,"parasite growth, % of DMSO control",[9],81.9%
same,"parasite growth remaining, % of DMSO control (lower = more inhibition)",[10],99.8%
same,"parasite growth, % of control (lower = inhibition)",[11],71%
same,"growth, % of control",[12],53.7%
same,efficacy,[1],-23.3% (inactive)
same,outcome,[2],inactive
same,outcome,[3],inactive
same,outcome,[4],inactive
same,outcome,[5],inactive
same,outcome,[6],inactive
CCCCCCCCCCCCCC[N+](C)(C)Cc1ccccc1,efficacy,[1],-210% (inactive)
same,AC50,[2],39.8 µM (active)
same,AC50,[3],25.1 µM (active)
same,AC50,[5],25.1 µM (active)
CC1=C(/C=C/C(C)=C/C=C/C(C)=C/C(=O)Nc2ccc(O)cc2)C(C)(C)CCC1,efficacy,[1],-119% (inactive)
same,AC50,[2],39.8 µM (active)
same,outcome,[3],inactive
same,AC50,[5],39.8 µM (active)
Cc1ccc(-n2nc(C(C)(C)C)cc2NC(=O)Nc2ccc(OCCN3CCOCC3)c3ccccc23)cc1,efficacy,[1],134% (inactive)
same,AC50,[2],25.1 µM (active)
same,AC50,[3],20 µM (active)
same,AC50,[5],20 µM (active)
Cc1cc2c(C(C)C)c(O)c(O)c(C=O)c2c(O)c1-c1c(C)cc2c(C(C)C)c(O)c(O)c(C=O)c2c1O,efficacy,[1],104% (inactive)
same,AC50,[2],39.8 µM (active)
same,outcome,[3],inactive
same,AC50,[5],39.8 µM (active)
CC1(CN2CCC(n3c(=O)[nH]c4ccccc43)CC2)OCc2ccccc2-n2cccc21 (stereo not drawn),efficacy,[1],64.1% (inactive)
same,AC50,[2],20 µM (active)
same,AC50,[3],15.8 µM (active)
same,AC50,[5],15.8 µM (active)
CCCCCCCCCCCCCCCC[N+](C)(C)CC,efficacy,[1],-76.8% (inactive)
same,AC50,[2],25.1 µM (active)
same,AC50,[3],11.2 µM (active)
same,AC50,[5],11.2 µM (active)
CCCCCCC[N+](CC)(CC)CCCCc1ccc(Cl)cc1,efficacy,[1],30.3% (inactive)
same,AC50,[2],39.8 µM (active)
same,outcome,[3],inactive
same,AC50,[5],39.8 µM (active)
Cc1ccc2c(c1)C1CN(C)CCC1N2 (stereo not drawn),efficacy,[1],62.7% (inactive)
same,AC50,[2],17.8 µM (active)
same,AC50,[3],10 µM (active)
same,AC50,[5],10 µM (active)
Cc1cccc(C)c1NC(=O)CN1CCN(CCCC(c2ccc(F)cc2)c2ccc(F)cc2)CC1,efficacy,[1],109% (inactive)
same,AC50,[2],3.16 µM (active)
same,AC50,[3],3.16 µM (active)
same,AC50,[5],3.16 µM (active)
Cn1c(CCCC(=O)O)nc2cc(N(CCCl)CCCl)ccc21,outcome,[13],inactive
same,outcome,[14],inactive
same,outcome,[4],inactive
same,outcome,[15],inactive
O=c1c(O)c(-c2ccc(O)c(O)c2)oc2cc(O)cc(O)c12,outcome,[4],inactive
